Screening data from PubChem BioAssay.
HPGD block = blocks human HPGD enzyme activity; P15428; purified HPGD, NADH fluorescence kinetic, PGE2 substrate; Potency, µM, for inactives: top-dose activity change, negative = inhibition, hits mostly inhibitors; 150,000 compounds, 4.3% hits; AID 894; active = well fitted inhibition curve with a large enough effect, not every such curve was filed as active; inconclusive = small, poorly fitted or top-dose-only effect, or another doubt; inactive = no such curve, though single readings can be large or run the other way; note: potency is the fitted concentration of half-maximal effect
Target sequence (P15428 whole entry, looked up): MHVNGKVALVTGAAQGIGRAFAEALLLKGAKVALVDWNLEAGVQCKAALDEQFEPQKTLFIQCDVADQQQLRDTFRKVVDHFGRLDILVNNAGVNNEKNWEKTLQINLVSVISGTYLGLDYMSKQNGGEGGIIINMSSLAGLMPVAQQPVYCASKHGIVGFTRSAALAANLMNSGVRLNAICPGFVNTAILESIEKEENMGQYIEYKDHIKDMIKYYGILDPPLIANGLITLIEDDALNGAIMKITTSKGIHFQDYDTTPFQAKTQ
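20 nM HPGD preincubated 15 min at room temperature with compound in 50 mM Tris-HCl pH 8, 0.01% Tween 20. Started with 1 mM NAD+ and 30 uM prostaglandin E2; NADH fluorescence (360/450 nm) read 5 times over 30-s intervals, last minus first.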
ALDH1A1 inh = ALDH1A1 (human) enzyme inhibition; P00352; 220,000 compounds, 7.3% hits; AID 1030; Potency, µM (series often up to 75.3 µM), without a hit: at the highest dose activity, negative = inhibition, actives largely listed as inhibitors; Purified ALDH1A1, NADH fluorescence, propionaldehyde substrate; active = well fitted inhibition curve with a large enough effect, not every such curve was filed as active; inconclusive = small, poorly fitted or top-dose-only effect, or another doubt; inactive = no such curve, though single readings can be large or run the other way;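 note: potency is the fitted concentration of half-maximal effect; plate controls were no enzyme wells and a reference inhibitor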
PNC assembly inh = perinucleolar compartment assembly inhibition | PC3M PTB-GFP, PNC prevalence imaging, 16 h; stronger effect = lower value | activity change (PNC), negative = inhibition, % at 10 µM | 140,000 compounds, 3.1% hits | AID 2417;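 active = readout at or below -70, meaning at least 70% loss of cells showing the perinucleolar compartment, a nuclear body marking cancer cells; inconclusive = readout between -30 and a set limit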;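 note: plate controls were DMSO wells for no effect and camptothecin positive control wells for full effect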
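Compounds are pinned in duplicate onto adhered PC3M cells stably expressing GFP-tagged PTB and incubated 16 h at 37 C. Cells are then fixed, nuclei stained with Hoechst, and PNC-positive cells counted.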
IMPase Li cell = IMPase inhibition in cells with lithium potentiation; CHO-M1 cells, IP1 TR-FRET (IP-One), carbachol + lithium; Potency, µM (series often up to 59.4 µM), for the others: at the highest dose activity, negative = IMPase inhibition, actives largely listed as inhibitors; 210,000 compounds, 0.35% hits;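 note: IP1 builds up when IMPase is blocked and the TR-FRET signal falls; potency is the fitted concentration of half-maximal effect; plate controls were basal vehicle for no effect and high inhibitor control for full effect; nearly all actives have a fitted effect of over 50% in size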
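CHO cells stably expressing M1 receptor (2000/well, cultured 16–30 h) treated 30 min at 37C with compound plus low lithium. Cytosolic IP1 by TR-FRET (665/620 ratio and 620 channel) after 10 min lysis; AC50 by Hill fit.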
ALOX12 inhib = 12-hLO (ALOX12) enzyme inhibition; P18054; purified 12-hLO, xylenol orange hydroperoxide absorbance; Potency, µM (series often up to 57.1 µM), for the others: top-dose activity change, negative = inhibition, actives largely listed as inhibitors; 150,000 compounds, 0.12% hits; AID 1452; note: potency is the fitted concentration of half-maximal effect; nearly all actives have a fitted effect of over 55% in size
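Xylenol orange chromogenic assay: hydroperoxide from 12hLO oxidises Fe(II), giving red-shifted Fe(III)-XO absorbance. Conditions: 150 nM enzyme, 40 uM arachidonic acid, 25 mM Hepes pH 7.0, 0.01% Triton X-100, 30 min, room temperature.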
IMPase cell inh = membrane-permeable compound that blocks inositol monophosphatase; CHO-M1 cells, IP1 accumulation, HTRF TR-FRET ratio; AID 901; P97697; inhibition (IP1 accumulation), % at 46.1 µM; 120,000 tested, under 10 active; active = well fitted curve in the direction sought with a large enough effect in the signal ratio, not every such curve was filed as active; inconclusive = small, poorly fitted or top-dose-only effect, or a change in a side signal; inactive = no such curve, though single readings can be large or run the other way; the % refers to the signal ratio;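 note: cells stimulated with carbachol in lithium chloride buffer; plate controls were DMSO basal wells for no effect and reference inhibitor wells for full effect; higher means more IMPase inhibition seen as more IP1 and lower FRET ratio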
Target sequence (P97697 whole entry, looked up): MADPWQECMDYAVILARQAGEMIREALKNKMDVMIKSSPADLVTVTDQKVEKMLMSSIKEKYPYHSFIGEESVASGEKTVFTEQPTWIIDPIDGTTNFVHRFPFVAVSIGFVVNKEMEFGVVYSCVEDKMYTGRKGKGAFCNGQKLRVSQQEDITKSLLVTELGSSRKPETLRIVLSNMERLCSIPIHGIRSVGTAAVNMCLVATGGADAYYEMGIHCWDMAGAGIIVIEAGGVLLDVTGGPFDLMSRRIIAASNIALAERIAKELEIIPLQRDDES
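CHO-M1 cells (CHO stably expressing M1 receptor), compound up to 46 uM final, stimulated with carbachol (50 uM as added) in buffer with 50mM LiCl, pH 7.4, 30 min at 37C. Cytosolic IP1 read by TR-FRET; AC50 from Hill fits.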
* marks the source's active call; other numbers are inactive results; ? = inconclusive; . = no result given; [ ] = remark or other dose. This is a sample that favours compounds with a hit; in the whole collection about 11% have one here. Unless noted, calls come from the whole dose curve; as a rule, active = well fitted curve in the direction sought with a large enough effect; inconclusive = small, poorly fitted or top-dose-only effect, or another doubt; inactive = no such curve, though single readings can be large; an effect the other way counts as inactive or inconclusive. Unless noted, % is set by controls: 0 for no effect and ±100 for the full control effect.

SMILES | HPGD block | ALDH1A1 inh | PNC assembly inh | IMPase Li cell | ALOX12 inhib | IMPase cell inh
O=C(NC(C(=O)c1ccccc1)N1CCOCC1)c1ccccc1 (stereo not given) | 4% | -1% | 1 | -6%[38.3 µM] | -2% | -17
CCN(CC)S(=O)(=O)c1ccc(N2CCOCC2)c(NC(=O)c2cc([N+](=O)[O-])ccc2Cl)c1 | . | ? | . | 4% | . | .
Cc1ccc(C2CC(=O)Oc3cc(C)c(Br)c(C)c32)cc1 (stereo not given) | -7% | 13% | . | 15% | 1%[0.00818 µM] | .
COc1ccc(/C=N/N2CCOCC2)cc1O | -8% | 3% | -81* | -4% | -1% | .
COCCCN1C(=O)c2ccc(C(=O)Nc3ccccc3OC)cc2C1=O | -10% | ? | ? | 26%[38.3 µM] | -3% | -7
O=c1/c(=C/c2ccccn2)sc2nc3ccccc3n12 | -8% | 6% | -20 | -4%[38.3 µM] | -2% | ?
CC(=O)c1cccc(NC(=O)c2ccc(NS(C)(=O)=O)cc2)c1 | 13µM* | 10% | -119* | 17% | -6% | 11
COC(=O)c1ccc(C(=O)OC)c(NC(=O)COC(=O)c2ccccc2OC)c1 | ? | ? | ? | 11µM* | -1% | .
O=C(CCN1C(=O)C2C3C=CC(C3)C2C1=O)N1CCN(c2cccc(Cl)c2)CC1 (stereo not given) | -13% | 7.9µM* | 13 | 23%[38.3 µM] | -2% | -1
CCCOc1ccc(C(=O)Nc2ccc3oc(-c4ccncc4)nc3c2)cc1 | . | . | . | . | . | -12
CCCCCCCCCCCCCCCCCC(=O)OCC(C)O (stereo not given) | -9% | 14% | . | 18% | 0%[0.00818 µM] | .
Oc1cccc(/C=N/NC(=S)Nc2cccnc2)c1O | 32µM* | ? | ? | 4% | -28% | .
O=C(NNC(=O)c1ccccc1[N+](=O)[O-])c1ccccc1[N+](=O)[O-] | . | 22µM* | . | 1% | . | .
COc1cccc(-n2nc(-c3ccnn3-c3ccc(C)cc3)c(=O)n(C)c2=O)c1 | -24% | 40µM* | ? | 34%[38.3 µM] | 4% | 5
CC(C)CCN1CCc2nc(COc3ccccc3)c3c(c2C1)COC(C)C3 (stereo not given) | . | 7%[13.5 µM] | . | . | . | .
COc1ccc(-c2cc(C(F)(F)F)nc(SCC(=O)Nc3ccc(O)cc3)n2)cc1OC | . | . | . | . | . | 6
CCOC(=O)c1c(C)oc2c1c(CN1CCN(CCO)CC1)c(O)c1ccccc12 | . | 0.35µM* | . | -8% | . | .
CS(=O)(=O)Nc1cccc(-c2nccc(NCc3cccs3)n2)c1 | . | ? | . | -3% | . | .
Cc1nc(Nc2nc(CSc3nc4ccccc4[nH]3)cc(=O)[nH]2)nc2ccccc12 | -14% | -7% | -97* | 7% | 1% | .
O=C1C=C(NCCc2cc(Br)c(O)c(Br)c2)C(=O)c2ncccc21 | -11% | 1.6µM* | . | 0% | 0%[11.4 µM] | .
Cn1nnnc1SCC(=O)Nc1c(Cl)cccc1Cl | 22µM* | -9% | -26 | 1%[38.3 µM] | 1% | -11
COCCn1c(SCC(=O)Nc2nnc(C)s2)nnc1-c1cc2ccccc2cc1O | ? | ? | -91* | 13%[38.3 µM] | -13% | 6
Cc1c(O)nc(SCC(=O)Nc2ccc3c4c(cccc24)CC3)n(-c2ccccc2)c1=O | -9% | ? | -113* | 1% | -4% | .
COC(=O)c1c(NC(=O)c2c(OC)cccc2OC)sc2c1CCCC2 | . | . | . | . | . | -14
N#CC(c1ccc(F)cc1)c1ccc(C(=O)c2ccccc2)cc1 (stereo not given) | 14µM* | -39% | ? | 14%[38.3 µM] | 9% | 2
SMILES | HPGD block | ALDH1A1 inh | PNC assembly inh | IMPase Li cell | ALOX12 inhib | IMPase cell inh
c1ccn2c(CNc3ncnc4sccc34)nnc2c1 | -4% | 8% | ? | -5% | 4% | ?
CNc1nc(CCN2C(=O)c3ccccc3C2=O)cs1 | -9% | ? | -5 | 3%[38.3 µM] | 1% | -4
CSCSC1=C(C#N)C(c2ccccc2Cl)C(C(C)=O)=C(C)N1 (stereo not given) | ? | 25µM* | ? | 6%[38.3 µM] | -8% | 7
CCc1nc2ccccc2c(C(=O)OCc2nnc(-c3ccccc3)o2)c1C | 20µM* | ? | 5 | 21%[38.3 µM] | -5% | 2
COCC(=O)N1CCC2(CCCN(C(=O)Nc3cccc(F)c3)C2)CC1 | -2% | 7% | . | 1% | -1% | .
COc1ccc2cc(C(=O)OC(C)C)sc(=O)c2c1OC | ? | 5µM* | 4 | -2% | 5% | 5
CC(=O)c1cccc(N(CC(=O)N2CCCC2)S(C)(=O)=O)c1 | 0% | 25µM* | 36 | -3%[38.3 µM] | -1% | 12
Nc1nnc(-c2cccc([N+](=O)[O-])c2)s1 | . | 3% | . | -4% | . | .
CCn1cc(C(=O)NCc2ccco2)c2cc(OC)c(OC)cc2c1=O | ? | -5% | ? | 16% | 1% | 9
Cc1ccc(C(=O)N/N=C2\CC3CC=CC23)c(C)c1 (stereo not given) | . | 5% | . | 0% | . | .
Cc1ccccc1NC(=O)CCC(=O)N/N=C/c1cc([N+](=O)[O-])ccc1O | -25% | ? | ? | 3% | -1% | .
CCCC(=O)N1CCN(c2ccc(NC(=O)c3ccc([N+](=O)[O-])o3)cc2Cl)CC1 | . | 18µM* | . | -5% | . | .
CC(=O)O/N=C1\C(=O)N(Cc2ccc(C)cc2)c2ccccc21 | . | ? | . | -2% | . | .
COc1ccc2nc(SCc3nc(N)nc(Nc4ccccc4)n3)[nH]c2c1 | -19% | 7.9µM* | ? | 18%[38.3 µM] | -4% | 23
CC(C)CC(OC(=O)c1cccs1)C(=O)NCc1ccco1 (stereo not given) | -11% | ? | -18 | 16%[38.3 µM] | -10% | 3
COc1cccc([C@@H]2Oc3ccc(OC)cc3C[C@H]2OC(=O)NS(=O)(=O)c2ccc(C)cc2)c1 | -20% | 4% | . | 15% | . | .
O=C(NCCCN1CCN(c2ccc(F)cc2)CC1)Nc1ccccc1Cl | . | . | . | . | . | 5
COc1ccc(Oc2ccc(N/C=C/C(=O)C(C)(C)C)cc2)cc1 | . | ? | . | 9% | . | .
O=C(Nc1ccsc1C(=O)N1CCCCCC1)c1ccccc1 | 5% | -5% | -4 | -9%[38.3 µM] | 3% | 0
NCCSCc1ccccc1Cl | -15% | -11%[13.5 µM] | . | 5% | -2%[11.4 µM] | .
Cc1ccccc1N1C(=O)C(Cl)=C(N2CCN(c3ccccc3)CC2)C1=O | -26% | ? | -85* | 8%[38.3 µM] | -12% | 10
CCN(CC)C(=O)NC1CC2CCCC(C1)N2Cc1ccccc1 (stereo not given) | -6% | 15% | -92* | 1%[38.3 µM] | 0% | 10
CC(C)C1Cc2[nH]c(=O)c(C(=O)O)cc2CO1 (stereo not given) | ? | ? | -111* | 2%[38.3 µM] | -14% | 1
CCOc1ccc(C(=O)NC(=S)NC2CCCC2)cc1[N+](=O)[O-] | -11% | 13µM* | ? | 3% | 28µM* | .
COc1cccc(C(=O)COc2ccc3c(C)c(Cc4ccccc4)c(=O)oc3c2)c1 | 140% | 0.63µM* | -15 | 5% | -1% | .
